Experimental data taken from PubChem BioAssay (NCI).
This is part of a sample that, as a whole, favours compounds with a hit. Of some 79,000 tested, about 15% had one in any assay. The source made the active and inactive calls. No stated cut-off is given here; in the data, active means growth inhibition above about 70%; inactive means the rest.

Tests used:
[1] = NCI Yeast Anticancer Drug Screen. Data for the rad52 strain (AID 147);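 further: 0% = growth of vehicle-treated control cultures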; conditions: S. cerevisiae rad52 mutant growth inhibition, hits give high values
How it was run: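 Compounds are applied to a genetically defined yeast strain lacking normal DNA damage repair, and inhibition of growth is expressed relative to cultures given vehicle only.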

[2] = NCI Yeast Anticancer Drug Screen. Data for the wt1 strain (AID 149);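 further: 0% = growth of vehicle-treated wt1 cultures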; conditions: S. cerevisiae wt1 strain (SPY 50644) growth inhibition, hits give high values
How it was run: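 Each compound is tested on wt1 yeast and the loss of growth versus vehicle gives the inhibition value.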

[3] = NCI Yeast Anticancer Drug Screen. Data for the rad50EPP+ strain (AID 151);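 further: 0% = growth of vehicle-treated control cultures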; conditions: S. cerevisiae rad50 mutant strain, hits give high values
How it was run: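 Compounds were applied to the rad50EPP+ yeast strain, which bears a defined DNA repair alteration, and growth inhibition was determined relative to vehicle-treated cultures.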

[4] = NCI Yeast Anticancer Drug Screen. Data for the mgt1 strain (AID 153); conditions: S. cerevisiae mgt1 mutant growth inhibition, hits give high values
How it was run: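 Strain: mgt1 yeast, one of a set carrying defined DNA damage repair or cell cycle control alterations. Compound-treated growth compared with vehicle.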

[5] = NCI Yeast Anticancer Drug Screen. Data for the rad50 strain (AID 155);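 further: 0% = growth of vehicle-only cultures of the same strain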; conditions: S. cerevisiae rad50 strain growth inhibition, hits give high values
How it was run: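 Vehicle-treated cultures provide the reference for the growth inhibition reported for compound-exposed, repair-deficient yeast.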

[6] = NCI Yeast Anticancer Drug Screen. Data for the mec2-1 strain (AID 157); conditions: S. cerevisiae mec2-1 strain, hits give high values
How it was run: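 Strain: mec2-1 (DNA repair/cell cycle alteration). Compound exposure, then growth measured; inhibition expressed relative to vehicle.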

[7] = NCI Yeast Anticancer Drug Screen. Data for the rad14 strain (AID 159);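 further: 0% = growth of vehicle-treated control cultures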; conditions: S. cerevisiae rad14 strain growth inhibition, hits give high values
How it was run: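 Inhibition of growth is reported for a repair-deficient yeast mutant following compound treatment, calculated relative to cultures that received vehicle.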

[8] = NCI Yeast Anticancer Drug Screen. Data for the sgs1 mgt1 strain (AID 161);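 further: 0% = growth of cultures given vehicle only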; conditions: S. cerevisiae sgs1 mgt1 strain, hits give high values
How it was run: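 Mutant yeast exposed to compound; growth scored against vehicle-only wells.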

[9] = NCI Yeast Anticancer Drug Screen. Data for the CLN2oe strain (AID 163);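 further: 0% = growth of vehicle-only control cultures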; conditions: S. cerevisiae CLN2oe strain, hits give high values
How it was run: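 Growth of a genetically modified yeast strain is measured after compound exposure and compared with cultures given vehicle alone.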

[10] = NCI Yeast Anticancer Drug Screen. Data for the cln2 rad14 strain (AID 165);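 further: 0% = growth equal to vehicle treated cultures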; conditions: S. cerevisiae cln2 rad14 strain, hits give high values
How it was run: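 Compounds are applied to the cln2 rad14 yeast strain, and growth is then compared with that of vehicle-treated cultures to give inhibition.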

[11] = NCI Yeast Anticancer Drug Screen. Data for the bub3 strain (AID 167); conditions: S. cerevisiae bub3 mutant strain, hits give high values
How it was run: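 Mutant yeast screening strain plus compound; vehicle-treated cultures serve as the 0% inhibition reference.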

[12] = NCI Yeast Anticancer Drug Screen. Data for the wt2 strain (AID 169); conditions: S. cerevisiae wt2 strain growth inhibition, hits give high values
How it was run: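 This strain belongs to a panel of yeast strains with defined genetic alterations in DNA damage repair or cell cycle control. Compounds are applied, and growth inhibition is measured against vehicle-treated cultures.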

[13] = NCI Yeast Anticancer Drug Screen. Data for the mlh1 strain (AID 171);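 further: 0% = growth of vehicle-treated control cultures of the same strain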; conditions: S. cerevisiae mlh1 strain growth inhibition, hits give high values
How it was run: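 Growth of the mutant yeast strain after compound exposure, expressed as inhibition relative to vehicle-only controls.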

[14] = NCI Yeast Anticancer Drug Screen. Data for the sgs1 strain (AID 173);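 further: 0% = growth of vehicle-only control cultures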; conditions: S. cerevisiae sgs1 mutant, hits give high values
How it was run: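 Growth of a yeast strain bearing a defined genetic alteration is measured after compound treatment. Inhibition is expressed relative to vehicle-only controls.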

[15] = NCI Yeast Anticancer Drug Screen. Data for the mlh1 rad18 strain (AID 175); conditions: S. cerevisiae mlh1 rad18 strain growth inhibition, hits give high values
How it was run: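 Read-out is yeast growth inhibition, calculated against vehicle-only controls. The compound was applied to a strain engineered with DNA damage repair alterations.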

[16] = NCI Yeast Anticancer Drug Screen. Data for the rad18 strain (AID 177); conditions: S. cerevisiae rad18 mutant growth inhibition, hits give high values
How it was run: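 Growth of the mutant yeast strain after compound exposure, normalised to vehicle-only cultures.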

[17] = at 5.0 µM (retest, dose inferred, filed as 0.5)
[18] = at 50.0 µM (retest, dose inferred, filed as 5.0)

Measured: growth inhibition

O=C(CCSC1=NCCCN1)c1ccc(F)cc1
active: [1]; at 100.0 µM 99% | [2]; at 100.0 µM 98% | [3]; at 100.0 µM 98% | [4]; at 100.0 µM 99% | [5]; at 100.0 µM 96% | [6]; [18] 75% | [6]; at 50.0 µM 94.3% | [6]; at 100.0 µM 100% | [7]; at 100.0 µM 99% | [8]; [18] 93% | [8]; at 50.0 µM 91% | [9]; at 100.0 µM 98% | [11]; [18] 79% | [11]; at 50.0 µM 91.2% | [12]; at 100.0 µM 99% | [13]; at 100.0 µM 98% | [14]; at 100.0 µM 99% | [16]; at 100.0 µM 96%
inactive: [1]; at 1.2 µM -38% | [1]; at 3.7 µM -55% | [1]; at 11.0 µM -53% | [1]; at 33.0 µM 58% | [2]; at 1.2 µM -43% | [2]; at 3.7 µM -61% | [2]; at 11.0 µM -101% | [2]; at 33.0 µM 15% | [3]; at 1.2 µM -75% | [3]; at 3.7 µM -100% | [3]; at 11.0 µM -54% | [3]; at 33.0 µM 37% | [4]; at 1.2 µM -59% | [4]; at 3.7 µM -59% | [4]; at 11.0 µM -52% | [4]; at 33.0 µM -3% | [5]; at 1.2 µM -21% | [5]; at 3.7 µM -40% | [5]; [17] 24% | [5]; at 11.0 µM -34% | [5]; at 33.0 µM -34% | [5]; [18] 69% | [5]; at 50.0 µM 4.9% | [6]; at 1.2 µM -15% | [6]; at 3.7 µM 3% | [6]; [17] 17% | [6]; at 11.0 µM -52% | [6]; at 33.0 µM 55% | [7]; at 1.2 µM -19% | [7]; at 3.7 µM -50% | [7]; at 11.0 µM -54% | [7]; at 33.0 µM 23% | [8]; [17] 6% | [9]; at 1.2 µM -6% | [9]; at 3.7 µM -7% | [9]; at 11.0 µM -24% | [9]; at 33.0 µM 14% | [10]; [17] -3% | [10]; [18] 13% | [10]; at 50.0 µM 25.6% | [11]; at 1.2 µM -22% | [11]; at 3.7 µM -17% | [11]; [17] 12% | [11]; at 11.0 µM -23% | [11]; at 33.0 µM -26% | [11]; at 100.0 µM 68% | [12]; at 1.2 µM -12% | [12]; at 3.7 µM -13% | [12]; at 11.0 µM -5% | [12]; at 33.0 µM 34% | [13]; at 1.2 µM -32% | [13]; at 3.7 µM -73% | [13]; at 11.0 µM -23% | [13]; at 33.0 µM -13% | [14]; at 1.2 µM -41% | [14]; at 3.7 µM -52% | [14]; at 11.0 µM -58% | [14]; at 33.0 µM -29% | [15]; [17] 24% | [15]; [18] 48% | [15]; at 50.0 µM 14.9% | [16]; at 1.2 µM -13% | [16]; at 3.7 µM -23% | [16]; at 11.0 µM -22% | [16]; at 33.0 µM 21%
